Measured values taken from PubChem BioAssay (NCATS).
Where “and” joins values, the source holds several entries; their conditions need not be identical. Equal values may be shown once. Records with an inconclusive call do not appear. Where a call stands in place of a potency, no number is given. Calls of active or inactive are those of the source. Unless noted, the call rests on the fitted dose curve.

What was measured:
[1] = MultiTox-Fluor Cytotoxicity Assay - LYMP1-001 - Dead Cells (AID 946; active means well fitted curve in the direction sought with a large enough effect; an effect the other way counts as inactive or inconclusive)
How it was run: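 Cytotoxicity as increased dead-cell protease fluorescence (bis-AAF-R110, 485/520 nm), read 60 min after MultiTox-Fluor reagent. Human lymphoblastoid line exposed 16 h; Hill-fitted AC50, with DMSO as 0% and 15 uM tetraoctylammonium bromide as 100%.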

[2] = Cell Viability - LYMP2-007 (AID 979; active means well fitted curve in the direction sought with a large enough effect; an effect the other way counts as inactive or inconclusive;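 further: cells exposed to compound for 24 h before reading; nearly all actives have a fitted effect of over 60% in size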; further: potency means the concentration at half of the fitted maximal effect)
How it was run: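 qHTS cytotoxicity: 2500 cells/well, 5 hr 37 C settle, compound 24 hr 37 C, CellTiter-Glo 30 min RT, luminescence. Decrease in ATP = toxicity. AC50 by standard Hill equation; tetraoctylammonium bromide positive control.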

[3] = molecular target: Estrogen receptor (Homo sapiens) (UniProt P03372); test: qHTS assay for small molecule agonists of estrogen receptor alpha signaling (AID 588514); further: nearly all actives have a fitted effect of over 70% in size
Chain of Estrogen receptor (Homo sapiens) (P03372 whole entry, looked up): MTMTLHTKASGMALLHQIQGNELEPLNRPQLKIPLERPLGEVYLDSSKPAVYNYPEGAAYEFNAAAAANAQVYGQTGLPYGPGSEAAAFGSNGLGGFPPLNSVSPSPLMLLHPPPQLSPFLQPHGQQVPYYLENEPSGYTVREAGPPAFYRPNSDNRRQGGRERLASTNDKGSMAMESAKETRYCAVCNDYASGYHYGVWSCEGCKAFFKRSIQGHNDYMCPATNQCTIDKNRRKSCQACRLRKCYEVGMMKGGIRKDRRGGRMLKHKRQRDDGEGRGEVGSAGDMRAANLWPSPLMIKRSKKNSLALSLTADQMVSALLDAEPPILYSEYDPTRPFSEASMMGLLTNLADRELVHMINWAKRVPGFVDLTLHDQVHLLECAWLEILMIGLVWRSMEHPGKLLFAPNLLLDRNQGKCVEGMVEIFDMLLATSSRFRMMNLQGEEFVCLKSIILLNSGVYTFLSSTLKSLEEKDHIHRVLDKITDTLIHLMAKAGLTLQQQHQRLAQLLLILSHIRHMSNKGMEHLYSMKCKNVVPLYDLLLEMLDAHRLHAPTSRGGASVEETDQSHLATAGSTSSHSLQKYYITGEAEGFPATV
How it was run: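 Read-out: CCF4 fluorescence from a beta-lactamase reporter in ER-alpha-UAS-bla HEK 293 cells after 18 hrs of compound exposure at 37 C. Normalized to 20 nM 17-beta-estradiol (100%) and DMSO (0%).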

[4] = molecular target: Bile acid receptor (Homo sapiens) (UniProt Q96RI1); test: qHTS assay for small molecule antagonists of farnesoid X receptor signaling (AID 588526)
Chain of Bile acid receptor (Homo sapiens) (Q96RI1 whole entry, looked up): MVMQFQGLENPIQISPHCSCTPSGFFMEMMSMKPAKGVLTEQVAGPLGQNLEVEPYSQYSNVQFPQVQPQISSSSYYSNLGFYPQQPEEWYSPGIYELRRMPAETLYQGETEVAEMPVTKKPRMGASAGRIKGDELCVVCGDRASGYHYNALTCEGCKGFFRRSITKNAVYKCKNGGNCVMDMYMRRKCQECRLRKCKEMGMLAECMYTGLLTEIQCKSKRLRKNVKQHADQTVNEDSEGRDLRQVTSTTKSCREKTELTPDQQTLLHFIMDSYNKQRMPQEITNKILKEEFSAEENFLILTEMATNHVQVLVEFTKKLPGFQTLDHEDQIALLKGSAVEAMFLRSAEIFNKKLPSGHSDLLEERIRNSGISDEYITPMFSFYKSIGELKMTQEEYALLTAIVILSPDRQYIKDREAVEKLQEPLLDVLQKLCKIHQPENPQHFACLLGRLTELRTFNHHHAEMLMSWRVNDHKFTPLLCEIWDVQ
How it was run: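 Beta-lactamase reporter antagonist mode: HEK293T FXR-UAS-bla cells, titrated compound, CDCA stimulation, 16 h 37 C, CCF4 dye 2 h RT. Data normalized to CDCA 50 uM and DMSO; Hill-fit IC50.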

[5] = molecular target: Glucocorticoid receptor (Homo sapiens) (UniProt P04150); test: qHTS assay for small molecule antagonists of glucocorticoid receptor signaling (AID 588533; active means well fitted inhibition curve with a large enough effect in the signal ratio, with a control signal flat, not every such curve was filed as active; the % refers to the signal ratio;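 further: cells stimulated with 2 nM dexamethasone as agonist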; further: potency means the concentration at half of the fitted maximal effect)
Chain of Glucocorticoid receptor (Homo sapiens) (P04150 whole entry, looked up): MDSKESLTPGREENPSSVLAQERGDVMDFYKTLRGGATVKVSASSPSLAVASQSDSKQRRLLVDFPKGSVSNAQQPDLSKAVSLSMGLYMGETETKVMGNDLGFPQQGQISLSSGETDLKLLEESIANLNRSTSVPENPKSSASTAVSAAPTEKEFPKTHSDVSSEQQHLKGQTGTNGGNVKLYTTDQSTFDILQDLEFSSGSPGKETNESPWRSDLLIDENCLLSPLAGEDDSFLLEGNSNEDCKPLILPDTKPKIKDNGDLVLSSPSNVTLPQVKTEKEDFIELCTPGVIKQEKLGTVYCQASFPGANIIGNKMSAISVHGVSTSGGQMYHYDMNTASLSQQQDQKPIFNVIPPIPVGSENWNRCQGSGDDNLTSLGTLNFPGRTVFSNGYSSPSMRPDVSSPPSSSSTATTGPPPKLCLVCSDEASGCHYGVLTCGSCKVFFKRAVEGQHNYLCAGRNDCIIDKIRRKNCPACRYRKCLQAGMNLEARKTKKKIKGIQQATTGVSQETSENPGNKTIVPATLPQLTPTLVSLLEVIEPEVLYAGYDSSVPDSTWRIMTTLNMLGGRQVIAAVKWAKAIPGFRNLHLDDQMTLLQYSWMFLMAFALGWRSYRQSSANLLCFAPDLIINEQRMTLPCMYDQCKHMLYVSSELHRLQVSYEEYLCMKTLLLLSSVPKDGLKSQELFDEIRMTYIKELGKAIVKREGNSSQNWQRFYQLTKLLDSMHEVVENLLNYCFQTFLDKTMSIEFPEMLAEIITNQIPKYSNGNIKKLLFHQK
How it was run: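 Antagonist-mode qHTS: compound titrations added to GRE-bla HeLa cells, then dexamethasone 2 nM final; 18 h, 37 C. CCF4 FRET fluorescence normalized to dexamethasone and DMSO; IC50 from Hill fit.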

[6] = qHTS assay for small molecule antagonists of peroxisome proliferator-activated receptor delta signaling (AID 588535; active means well fitted inhibition curve with a large enough effect in the signal ratio, with a control signal flat, not every such curve was filed as active; the % refers to the signal ratio;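 on max response: cells co-treated with a PPAR-delta agonist as stimulator during compound exposure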); conditions: HEK293T PPARd-UAS-bla, beta-lactamase FRET ratio, 18 h; 460 nm channel
How it was run: (§1)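 Antagonist-mode qHTS using GeneBLAzer PPAR-delta-UAS-bla HEK293T cells; compound exposure 18 hrs at 37 C over a titration. Ratiometric CCF4 fluorescence at 460/530 nm; concentration-response points fitted to the Hill equation.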

[7] = molecular target: Peroxisome proliferator-activated receptor delta (Homo sapiens) (UniProt Q03181); test: as above
Chain of Peroxisome proliferator-activated receptor delta (Homo sapiens) (Q03181 whole entry, looked up): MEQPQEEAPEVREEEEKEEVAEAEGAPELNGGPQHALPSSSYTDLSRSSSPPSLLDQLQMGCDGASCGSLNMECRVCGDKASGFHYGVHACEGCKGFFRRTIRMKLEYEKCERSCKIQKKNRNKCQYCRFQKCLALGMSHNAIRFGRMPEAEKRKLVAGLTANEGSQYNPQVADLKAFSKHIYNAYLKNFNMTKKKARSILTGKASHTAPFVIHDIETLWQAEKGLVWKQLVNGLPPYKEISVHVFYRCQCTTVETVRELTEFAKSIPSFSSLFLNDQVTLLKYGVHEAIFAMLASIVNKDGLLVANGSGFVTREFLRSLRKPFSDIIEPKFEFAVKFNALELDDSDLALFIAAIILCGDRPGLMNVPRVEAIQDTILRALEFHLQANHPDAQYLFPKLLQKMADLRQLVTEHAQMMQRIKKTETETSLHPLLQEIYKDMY
How it was run: as §1

[8] = molecular target: Peroxisome proliferator-activated receptor gamma (Homo sapiens) (UniProt P37231); test: qHTS assay for small molecule antagonists of peroxisome proliferator-activated receptor gamma signaling (AID 588537; active means well fitted inhibition curve with a large enough effect in the signal ratio, with a control signal flat, not every such curve was filed as active; the % refers to the signal ratio;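 further: reporter cells co-stimulated with 50 nM rosiglitazone agonist during compound treatment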)
Chain of Peroxisome proliferator-activated receptor gamma (Homo sapiens) (P37231 whole entry, looked up): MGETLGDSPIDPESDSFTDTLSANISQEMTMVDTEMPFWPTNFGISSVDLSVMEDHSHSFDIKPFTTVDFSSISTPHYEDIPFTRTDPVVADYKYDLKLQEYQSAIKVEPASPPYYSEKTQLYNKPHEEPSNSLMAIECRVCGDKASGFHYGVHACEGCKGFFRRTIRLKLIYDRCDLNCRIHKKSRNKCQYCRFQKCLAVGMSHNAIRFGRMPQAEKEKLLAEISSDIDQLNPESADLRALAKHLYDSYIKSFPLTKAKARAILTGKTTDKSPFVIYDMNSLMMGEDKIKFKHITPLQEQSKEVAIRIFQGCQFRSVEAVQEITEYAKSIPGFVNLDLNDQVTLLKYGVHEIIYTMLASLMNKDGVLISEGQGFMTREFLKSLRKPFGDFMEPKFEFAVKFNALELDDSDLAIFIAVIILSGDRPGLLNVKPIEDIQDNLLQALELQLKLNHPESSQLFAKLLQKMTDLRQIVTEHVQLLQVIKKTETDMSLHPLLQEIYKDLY
How it was run: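 Cell-based beta-lactamase assay; GW9662 served as the antagonist control. Stimulation used rosiglitazone, final 50 nM, 16 h, 37 C.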

[9] = molecular target: Vitamin D3 receptor (Homo sapiens) (UniProt P11473); test: qHTS assay for small molecule antagonists of vitamin D receptor signaling (AID 588541);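 further: receptor activated by calcitriol during compound treatment; series mostly up to about 77 µM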
Chain of Vitamin D3 receptor (Homo sapiens) (P11473 whole entry, looked up): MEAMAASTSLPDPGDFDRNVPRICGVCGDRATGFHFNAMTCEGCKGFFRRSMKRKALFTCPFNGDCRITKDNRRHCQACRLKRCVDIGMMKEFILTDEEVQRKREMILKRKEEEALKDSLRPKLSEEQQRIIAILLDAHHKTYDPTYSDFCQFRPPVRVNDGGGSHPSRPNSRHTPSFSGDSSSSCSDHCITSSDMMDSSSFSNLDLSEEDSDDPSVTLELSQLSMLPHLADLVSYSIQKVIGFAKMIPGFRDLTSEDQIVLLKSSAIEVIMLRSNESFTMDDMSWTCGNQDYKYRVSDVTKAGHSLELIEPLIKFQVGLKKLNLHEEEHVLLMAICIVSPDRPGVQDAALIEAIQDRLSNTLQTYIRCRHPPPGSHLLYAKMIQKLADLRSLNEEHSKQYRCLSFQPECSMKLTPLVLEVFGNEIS
How it was run: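 Antagonist-mode beta-lactamase reporter assay: HEK293T VDR-UAS-bla cells were exposed to titrated compound alongside 1-alpha,25-dihydroxyvitamin D3 at 3 nM final for 16 h. Values were normalized to the 50 nM agonist control and DMSO basal, with IC50 and efficacy from Hill equation fits.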

[10] = qHTS assay for small molecule agonists of the antioxidant response element (ARE) signaling pathway (AID 651741; active means well fitted activation curve with a large enough effect in the signal ratio; the % refers to the signal ratio; further: potency means the concentration at half of the fitted maximal effect)
How it was run: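 Agonist activity is measured as ARE-driven beta-lactamase expression in a stable HepG2 reporter line, using 16 h compound treatment at 37 C and a FRET substrate fluorescence readout after 2 h.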

[11] = qHTS assay to identify small molecules that stimulate interleukin-8 (IL-8) secretion (AID 651758; active means well fitted activation curve with a large enough effect in the signal ratio; the % refers to the signal ratio; further: potency means the concentration at half of the fitted maximal effect)
How it was run: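 Secreted IL-8 measured homogeneously by TR-FRET (two labelled anti-IL-8 antibodies, 1-3 h at room temperature) after a 16 h, 37 C compound treatment of THP-1 cells at 2000 cells/well.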

[12] = molecular target: Nuclear receptor ROR-gamma (Homo sapiens) (UniProt P51449); test: qHTS assay for small molecule antagonists of the retinoid-related orphan receptor gamma (ROR-gamma) signaling pathway (AID 651802; active means well fitted curve in the direction sought with a large enough effect; an effect the other way counts as inactive or inconclusive;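 further: CHO cells with doxycycline-induced ROR-gamma expression; luciferase reporter luminescence driven by ROR response element; series mostly up to about 92 µM; nearly all actives have a fitted effect of over 60% in size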)
Chain of Nuclear receptor ROR-gamma (Homo sapiens) (P51449 whole entry, looked up): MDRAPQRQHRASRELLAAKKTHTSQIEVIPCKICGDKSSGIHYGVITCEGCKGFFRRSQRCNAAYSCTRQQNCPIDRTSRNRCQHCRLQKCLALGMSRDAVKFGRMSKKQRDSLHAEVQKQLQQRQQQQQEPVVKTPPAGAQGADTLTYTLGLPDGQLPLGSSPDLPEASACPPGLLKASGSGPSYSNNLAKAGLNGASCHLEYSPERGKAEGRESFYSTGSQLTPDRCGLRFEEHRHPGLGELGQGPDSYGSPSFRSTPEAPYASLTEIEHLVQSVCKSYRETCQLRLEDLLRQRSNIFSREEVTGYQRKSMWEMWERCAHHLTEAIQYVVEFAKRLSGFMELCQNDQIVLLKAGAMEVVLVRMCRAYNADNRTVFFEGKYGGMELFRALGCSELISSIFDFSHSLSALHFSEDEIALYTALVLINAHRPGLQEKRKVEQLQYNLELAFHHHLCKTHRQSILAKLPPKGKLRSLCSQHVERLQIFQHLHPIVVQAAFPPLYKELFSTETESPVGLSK
How it was run: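 Luciferase read-out: ONE-Glo luminescence after 30 min at room temperature, following 16hr doxycycline induction at 37C, 5% CO2 of CHO cells with TET-inducible ROR and RORE-LUC reporter; decreased luminescence = reduced reporter activity.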

[13] = qHTS assay for cell viability of the p53RE-bla HCT-116 cell line (AID 743292; active means well fitted curve in the direction sought with a large enough effect; an effect the other way counts as inactive or inconclusive; further: nearly all actives have a fitted effect of over 55% in size)
How it was run: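 ATP-based luminescent viability (CellTiter-Glo, 30 min RT) after 16 h compound treatment at 37 C of p53RE-bla HCT-116 cells, seeded at 4,000 cells/well and rested 5 h before dosing.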

[14] = Cellular Toxicity (caspase-3) Renal Proximal Tubule (AID 667; active means well fitted curve in the direction sought with a large enough effect; an effect the other way counts as inactive or inconclusive;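 further: cells exposed to compound for 16 hours at 37 °C before detection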)
How it was run: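 AC50 derived by standard Hill fit of concentration-response data, normalized between DMSO basal and 10 uM staurosporine as 100% stimulation. Cells: primary rat kidney proximal tubule, 16 h treatment at 37 °C.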

[15] = Cell Viability - LYMP2-008 (AID 980; active means well fitted curve in the direction sought with a large enough effect; an effect the other way counts as inactive or inconclusive; further: nearly all actives have a fitted effect of over 60% in size; further: potency means the concentration at half of the fitted maximal effect)
How it was run: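 Luminescent ATP read-out (CellTiter-Glo, 30 min RT) after 24 hr compound exposure at 37 C of human lymphoblastoid cells in complete medium. Decrease in ATP taken as cytotoxicity; AC50 derived by standard Hill fit of qHTS concentration-response data.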

[16] = Cell Viability - MRC5 (AID 434); conditions: MRC5 lung fibroblast viability, qHTS;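 further: potency means the concentration at half of the fitted maximal effect; cells exposed to compound for 40 hours at 37 °C; potency reflects cytotoxicity seen as loss of intracellular ATP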
How it was run: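 AC50 values come from Hill-equation fits of intracellular ATP loss, measured by CellTiter-Glo luminescence. Normal lung fibroblasts (MRC5) had 40 hr compound treatment at 37 C, normalized between DMSO and 100 uM tamoxifen.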

[17] = molecular target: Ubiquitin carboxyl-terminal hydrolase 1 (Homo sapiens) (UniProt O94782); test: Inhibitors of USP1/UAF1: Pilot qHTS (AID 504865; active means well fitted curve in the direction sought with a large enough effect; an effect the other way counts as inactive or inconclusive;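 further: rhodamine fluorescence freed from ubiquitin-rhodamine substrate followed over time; top concentration of the series differs between compounds; nearly all actives have a fitted effect of over 35% in size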)
Chain of Ubiquitin carboxyl-terminal hydrolase 1 (Homo sapiens) (O94782 whole entry, looked up): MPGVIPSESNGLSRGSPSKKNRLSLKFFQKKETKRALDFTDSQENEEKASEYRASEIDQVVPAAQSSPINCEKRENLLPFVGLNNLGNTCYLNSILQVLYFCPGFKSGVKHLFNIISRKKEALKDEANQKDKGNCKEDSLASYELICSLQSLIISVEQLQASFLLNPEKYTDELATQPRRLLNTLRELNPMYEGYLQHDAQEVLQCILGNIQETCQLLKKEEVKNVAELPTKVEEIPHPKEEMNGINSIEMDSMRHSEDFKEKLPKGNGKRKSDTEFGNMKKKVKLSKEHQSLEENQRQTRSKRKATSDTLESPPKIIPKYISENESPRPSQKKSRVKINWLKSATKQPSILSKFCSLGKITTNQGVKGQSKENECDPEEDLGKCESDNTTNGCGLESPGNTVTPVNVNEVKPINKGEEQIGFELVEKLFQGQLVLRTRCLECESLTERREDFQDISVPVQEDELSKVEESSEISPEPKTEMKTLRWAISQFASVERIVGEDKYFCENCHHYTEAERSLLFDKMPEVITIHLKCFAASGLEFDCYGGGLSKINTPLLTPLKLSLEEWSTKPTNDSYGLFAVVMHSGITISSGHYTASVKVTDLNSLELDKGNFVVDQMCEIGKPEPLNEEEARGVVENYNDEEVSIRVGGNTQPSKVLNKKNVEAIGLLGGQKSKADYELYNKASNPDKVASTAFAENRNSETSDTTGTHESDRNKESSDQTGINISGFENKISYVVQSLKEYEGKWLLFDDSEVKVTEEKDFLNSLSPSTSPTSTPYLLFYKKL
How it was run: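 In 50mM HEPES pH 7.8 containing 0.5mM EDTA, 1mM TCEP, 0.1 mg/ml BSA and 0.01% Tween-20, 1nM USP1/UAF1 is exposed to compound for 15 min, then Ub-Rho (150nM final) is added and fluorescence is read over time.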

[18] = qHTS assay for small molecule activators of the nuclear factor-kappa B (NF-kB) signaling pathway (AID 651749; active means well fitted activation curve with a large enough effect in the signal ratio; the % refers to the signal ratio; further: series mostly up to about 77 µM); conditions: NF-kB-bla ME-180 cells, beta-lactamase FRET ratio, 16 h; stronger effect = higher value
How it was run: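 FRET-based beta-lactamase detection in ME-180 cells reports NF-kB response-element-driven transcription following overnight (16 hr) compound treatment.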

SMILES | Potency [1] | Potency [2] | Potency [3] | outcome [4] | Potency [5] | max response [6] | Potency [7] | outcome [8] | outcome [9] | Potency [10] | Potency [11] | Potency [12] | Potency [13] | outcome [14] | Potency [15] | Potency [16] | Potency [17] | activation [18]
Cc1ccc([N+](=O)[O-])c(C)c1 | inactive | inactive | inactive | inactive | inactive | -27.9% and -14.4% | inactive | inactive | inactive | inactive | inactive | inactive | inactive |  |  |  |  | 
CCCCCCCCCCCCCCC1CO1 (stereo not given) | inactive |  | inactive |  | inactive | 14.3% | inactive | inactive | inactive | inactive |  | inactive |  | inactive | inactive |  |  | 
CC1=CC(C)(C)Nc2ccccc21 |  | inactive | inactive |  |  | 34.8% and 1.74% | inactive | inactive | inactive |  | inactive | inactive | inactive |  |  |  |  | 
NC1=NC(S)C2N=CN=C2N1 (stereo not given) |  | 15.8 µM (active) |  |  | 7.08 µM (active) |  |  |  | inactive | 33.5 µM (active) | 66.8 µM (active) | inactive |  | inactive | 3.16 µM (active) | > 92 µM (inactive) | inactive | 0.298% (inactive)
c1ccc2c(c1)[nH]c1ccccc12 | inactive |  | inactive |  | inactive | -0.442% and 48.8% | inactive | inactive |  | inactive |  |  |  | inactive |  |  |  | 
CCC(O)OC(O)CC (stereo not given) |  |  | inactive |  | inactive |  |  | inactive | inactive |  | inactive |  |  |  | inactive |  |  | 0.14% (inactive) [middle of 4 runs]
CCCN(CCC)C(=O)SCC |  | inactive | inactive |  | inactive |  |  | inactive | inactive | inactive |  | inactive |  |  |  | > 92 µM (inactive) |  | 
Cc1ccc([N+](=O)[O-])cc1N | inactive |  | inactive | inactive |  | 18.4% and -6.91% | inactive | inactive | inactive |  |  | inactive |  | inactive | inactive | > 92 µM (inactive) |  | 
CC1(C)CC(N=C=O)CC(C)(CN=C=O)C1 (stereo not given) |  |  | inactive | inactive |  |  |  | inactive | inactive | inactive |  | inactive |  |  | inactive | > 92 µM (inactive) |  | -0.293% (inactive) and -0.0815% (inactive)
CN(C)C(=O)c1ccc(-c2ccc3ncnc(Nc4ccc(F)cc4)c3c2)cc1 |  |  |  |  |  |  |  |  |  |  |  |  |  |  |  |  | inactive | 
ClCCCl | inactive |  | inactive |  | inactive | -25.6% and 21.1% | inactive | inactive | inactive | inactive | inactive | inactive | inactive | inactive |  | > 92 µM (inactive) |  | -0.0783% (inactive) and -1.06% (inactive) and -1.29% (inactive)
COC(=O)CCCCC(=O)OC | inactive |  | inactive | inactive | inactive | 25.3% and -0.778% | inactive | inactive | inactive |  | inactive | inactive |  |  |  |  |  | 
O=C(/C=C/c1ccc(O)c(O)c1)O[C@@H](C(=O)O)[C@@H](OC(=O)/C=C/c1ccc(O)c(O)c1)C(=O)O | inactive |  |  | inactive | inactive | 24.1% | inactive |  | inactive | inactive |  | inactive |  |  | inactive | > 92 µM (inactive) |  | 
OCCNCCO | inactive | inactive | inactive |  | inactive | 0.125% and 53.2% | inactive |  | inactive |  |  |  |  |  |  |  |  | 
CC(C)=CCCC(C)CCO (stereo not given) | inactive |  | inactive |  | inactive | 6.53% and 29.8% | inactive | inactive |  | inactive |  | inactive |  |  |  | > 92 µM (inactive) | inactive | 0.223% (inactive) and -0.597% (inactive)
